# RN4220 kill = S. aureus RN4220 growth inhibition. OD600, 16 h. inhibition, % (test concentration not listed). hit rate 0.33% among 330,000. AID 1259311; in the data active = inhibition above about 85%
# DUSP3 inh = blocks human VHR1 dual specificity phosphatase; recombinant VHR phosphatase, pNPP absorbance; inhibition, % at 13.3 µM; hit rate 0.52% among 290,000; AID 1654; in the data active = inhibition above about 50%
# Target sequence (P51452 whole entry, looked up): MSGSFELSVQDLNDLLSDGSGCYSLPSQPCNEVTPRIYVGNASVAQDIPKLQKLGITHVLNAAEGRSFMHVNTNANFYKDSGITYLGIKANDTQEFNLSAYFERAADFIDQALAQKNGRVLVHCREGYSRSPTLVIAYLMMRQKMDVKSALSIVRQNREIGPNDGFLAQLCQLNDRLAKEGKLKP
# ugtP null kill = growth inhibition of S. aureus ugtP deletion strain; AID 1259309; hit rate 0.54% among 330,000; growth inhibition, % (test concentration not listed); S. aureus RN4220 ugtP deletion, OD600 growth, 16 h; in the data active = growth inhibition above about 68%
# PrPC TRFRET = cell surface PrPC inhibition, primary TR-FRET screen. TR-FRET read-out. inhibition, % at 13.8 µM. P04156. hit rate 0.43% among 370,000; in the data active = inhibition above about 24%
# BJeLR viability = kills HRASV12-expressing BJeLR cells; BJeLR (HRASV12) viability, CellTiter-Glo ATP luminescence, 48 h; inhibition, % (test concentration not listed); hit rate 0.17% among 300,000; AID 1554; in the data active = inhibition above about 50%
# SARS 3CLpro inh = SARS-CoV 3CLpro protease inhibition; inhibition, % at 6 µM; P0C6X7; AID 1706; hit rate 0.14% among 290,000; recombinant SARS-CoV 3CLpro, quenched FRET peptide cleavage; in the data active = inhibition above about 12%
# A number is an active result; - = inactive; . = no result shown; ! = not confirmed by another sample. An excerpt weighted towards active compounds, which were near 1.4% of everything screened.
SMILES,RN4220 kill,DUSP3 inh,ugtP null kill,PrPC TRFRET,BJeLR viability,SARS 3CLpro inh
CSc1ccc(C(=O)C2CCCN(C(=O)Cn3cnnn3)C2)cc1 (centres undefined),-,-,-,-,-,-
O=C(NCc1ccccc1)C1CC1C(NP(=O)(c1ccccc1)c1ccccc1)c1ccccc1 (centres undefined),-,.,-,.,.,.
O=C(O)CCC(=O)N1N=C(c2ccc(Br)cc2)CC1c1ccc(Br)cc1 (centres undefined),.,55.5,.,-,-,-
C=CCn1c(SCc2c(C)noc2C)nc2sc3c(c2c1=O)CCCCC3,-,-,88.0,-,-,-
COc1ccccc1N1CCN(CC(O)COc2cccc3ccccc23)CC1 (centres undefined),-,-,-,-,-,17!
O=C(NCc1cccc(Cl)c1)c1ccc2nc[nH]c2c1,-,56,-,-,-,-
Cc1ccc(-c2nnc(-c3ccccc3)c(-c3ccccc3)n2)cc1,-,-,92,-,-,-
Cc1ccc(NC(=S)NN=Cc2c(C)[nH]c3ccccc23)cc1,92,.,88,.,.,.
CCCCCCOC(=O)C[N+](C)(C)CCOC1CC2CCC1(C)C2(C)C (centres undefined),-,-,-,-,-,-
N#CC(C#N)=C1C=CC=CN1/C(=C\c1ccco1)C(=O)c1ccc(Br)cc1,98.7,-,98.4,-,.,-
O=C(C1=CC(C2CC2)CC(OCc2ccc(CO)cc2)O1)N1CCN(Cc2ccc3c(c2)OCO3)CC1 (centres undefined),-,.,-,.,.,.
CCC(C)(C)c1ccc(OCCCC[n+]2ccccc2)c(C(C)(C)CC)c1,100.5,-,99.9,-,.,-
COC(=O)C1=C(c2c(C)noc2C)CC2CCC1N2C(=O)NC(C)C (centres undefined),-,.,-,.,.,.
COc1ccc(C(=O)Nc2ccnn2C2CCN(C3CCC3)CC2)cc1,-,52,-,-,-,-
FC(F)(F)c1ccc(C2C3CN(CC4CCCCC4)C(c4ccccc4)C34CC2(c2cccnc2)C4)cc1 (centres undefined),-,.,-,.,.,.
Cc1ccc(S(=O)(=O)N2CCc3ccccc3C2)cc1,-,52.0,-,-,-,-
COc1ccc(C2CC(=O)C=C(c3ccc(OC)nc3)C2)cc1 (centres undefined),-,.,-,.,.,.
O=C(Nc1nnc(C(F)(F)F)s1)c1ccc(Br)s1,-,-,81,-,-,-
CCS(=O)(=O)NCCc1cc2c(OC)ccc(OC)c2[nH]c1=O,-,52.9,-,-,-,-
CCn1nc(C)c(CN2CCC(Oc3ccc(C(=O)N4CCCC4)cc3)CC2)c1C,-,57,-,-,-,-
COc1ccc(N2CCN(C3CCCN(S(=O)(=O)c4ccc(C)cc4C)C3)CC2)cc1 (centres undefined),-,57,-,-,-,-
Cc1cc(C)cc(N2C(=O)NC(=O)C(=Cc3cc(C)n(C)c3C)C2=O)c1,-,.,-,.,.,.
COc1cccc(N2CCN(C(=O)c3ccc(CS(=O)Cc4ccc(Cl)cc4)o3)CC2)c1 (centres undefined),-,-,91.9,-,-,-
CCC(NC(=O)c1c(C)c(-c2ccccc2)nc2ccccc12)c1ccccc1 (centres undefined),-,.,-,.,.,.
Nc1ncnc2c1ncn2[C@@H]1O[C@H](CO)[C@@H](O)[C@H]1O,.,-,.,-,-,-
SMILES,RN4220 kill,DUSP3 inh,ugtP null kill,PrPC TRFRET,BJeLR viability,SARS 3CLpro inh
O=C([O-])c1ccccc1-[n+]1c(-c2ccccc2)cc(-c2ccccc2)cc1-c1ccccc1,98,.,98,-,-,.
CC(=O)NC(Cc1ccc(O)cc1)CN1C(N)=NCC1CC(C)C (centres undefined),-,.,-,.,.,.
Cc1cccnc1Nc1nc(-c2ccccc2)cs1,-,-,-,-,-,-
COc1ccc(C=CC(=O)c2ccc3ccccc3c2O)cc1CN1CCOCC1,-,.,-,.,.,.
OC(CNCC(c1ccc(Cl)cc1Cl)c1c[nH]c2ccccc12)c1ccccc1 (centres undefined),99.7,-,96.8,-,-,-
CCCCCCCC(=O)NNC(=O)c1c(O)c2ccccc2n(CCC)c1=O,98,-,-,-,-,-
Cc1ccc(O)c(C(=O)CC(=O)c2ccc(Cl)cc2)c1,100,-,101,-,-,-
COc1ccccc1-c1nnc(NC(=O)c2ccc(S(=O)(=O)N(C)Cc3ccccc3)cc2)o1,110,-,99,.,.,-
COc1ccc(C(=O)Nc2ccccc2C(=O)NC(Cc2ccc(O)cc2)C(=O)NNC(=O)c2ccccc2Cl)cc1 (centres undefined),-,-,-,-,-,-
COC(=O)c1cc(OC)c(OC)cc1N=CC1=C(O)CC(C)(C)CC1=O,-,55,-,-,-,-
CCN1CCN(C(=O)NC(C(=O)NC2C(=O)N3C(C(=O)O)=C(CSc4nnnn4C)CSC23)c2ccc(O)cc2)C(=O)C1=O (centres undefined),101,.,100,.,.,.
C=CCc1cccc2cc(C(=O)Nc3ccc(CC(=O)O)cc3)c(=O)oc12,-,52.1,-,-,-,-
O=C(O)CCCc1ccc2ccc3cccc4ccc1c2c34,-,-,-,-,-,-
Cc1nc2cc(C(=O)OCC(=O)Nc3cccc(Cl)c3)ccc2n1-c1ccccc1,-,-,99,-,-,-
FC(F)(F)c1nnc2c(Sc3ccc(Cl)cc3)nc3ccccc3n12,-,-,-,-,59,-
CCCCOc1ccc(/C=C/C(=O)OCC(=O)NC2CCS(=O)(=O)C2)cc1OCC (centres undefined),-,.,92,-,-,.
CC(C)(C)C1CCC(=O)N(C(CN=[N+]=[N-])Cc2ccccc2)CC1 (centres undefined),-,.,-,.,.,.
COc1ccc(/C=C(\NC(=O)c2cccs2)C(=O)NC(C)(C)C)cc1OC,-,53,-,-,-,-
COc1ccc(N(C(=O)c2ccccc2C)S(=O)(=O)c2cccs2)cc1,-,-,84,-,-,-
CCCN1CCOC2c3cc(O)ccc3OCC21 (centres undefined),-,.,-,.,.,.
CN(c1ccccc1)S(=O)(=O)c1ccc(C(=O)Nc2nnc(-c3ccc(F)cc3)o2)cc1,100,-,100,.,-,-
Cc1[nH]nc(SCC(=O)NC2CCCCC2)c1[N+](=O)[O-],-,54.4,-,-,-,-
COC(=O)c1ccc(C2C(C(=O)c3cc4ccccc4o3)=C(O)C(=O)N2c2cc(C)on2)cc1 (centres undefined),.,-,.,-,-,-
CCCCCCSc1nsc(NC(=O)CC(C)C)n1,-,-,-,-,-,-
Cc1cccc(N2C(=O)N3C4c5ccccc5OCC4C(c4ccccc4)[C@]3(C)C2=O)c1 (some centres undefined),-,.,-,.,.,.
Cc1ccc(-c2c(C)sc3nc[nH]c(=O)c23)cc1C,-,53.3,-,-,-,-

# Screens deposited in PubChem BioAssay by several laboratories.
